# Bioassay records as filed in PubChem BioAssay.
# Giardia killer = kills Giardia lamblia; Giardia lamblia trophozoite viability; activity change, % at 7.66 µM, hits read low; AID 540267; 0.15% of 340,000 active; in the data active = activity change below about -80%; inconclusive = between about -30% and that limit;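 also: parasites exposed to compound for two days anaerobically before the ATP read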
#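 Each well holds 100 Giardia trophozoites and compound. After two days (48 hrs) at 37 deg C in anaerobic conditions, ATP is quantified by luminescence.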
# TDP1 cell CPT = DT40-hTDP1 cell growth loss with CPT; chicken DT40 Tdp1-/-;hTDP1 cells + 20 nM CPT, ATP luminescence, 48 h; Potency, µM (doses to about 46.2 µM), hits mostly inhibitors; 12% of 420,000 active; AID 686979; also: nearly all actives have a fitted effect of over 55% in size
#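 Chicken DT40 Tdp1-/- cells complemented with human TDP1, 400 cells/well, exposed to compounds plus 20 nM camptothecin for at least 48 h at 37 C; viability read as ATP content by CellTiter-Glo luminescence.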
# IL1B secr inh = inflammasome signaling inhibition, IL-1 beta readout; THP-1 LPS/ATP IL-1B secretion, AlphaLISA, 16 h; hits give low values; activity change, % at 57.5 µM; 4.7% of 360,000 active; in the data active = activity change below about -50%; inconclusive = mostly about -30% to -49%
#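 THP-1 cells pretreated 1 hr with compounds (up to 57.5 uM final), then stimulated with LPS (250 ng/mL final) plus ATP (1.25 mM final); secreted IL-1B measured by AlphaLISA after 16 hr, decreased signal indicating inhibition.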
# DT40 TDP1 no CPT = qHTS for Inhibitors of human tyrosyl-DNA phosphodiesterase 1 (TDP1): qHTS in cells in absence of CPT; DT40 Tdp1-/- hTDP1 cells, no CPT, ATP luminescence, 48 h; Potency, µM (titrated, usually from 46.2 µM), actives largely listed as inhibitors; 15% of 420,000 active; also: nearly all actives have a fitted effect of over 55% in size
#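 A cellular qHTS used chicken DT40 cells lacking endogenous Tdp1 but carrying stably transfected human TDP1. Compounds were applied without camptothecin, and cell growth kinetics were judged by ATP-dependent luminescence after ≥48 hr.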
# ELG1 repair inh = blocks ELG1-dependent DNA repair in HEK293T cells; Potency, µM (doses to about 46.1 µM), most hits filed as inhibitors; 2.3% of 330,000 active; HEK293T ELG1-luciferase reporter, luminescence, 16 h; DNA damage induced by 5-fluorouridine; also: nearly all actives have a fitted effect of over 55% in size
#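 Overnight (16 hr) co-exposure of 2,000 cells/well to 5-fluorouridine and compound at 37 °C preceded detection. Luciferase was quantified via ONE-Glo luminescence; loss of signal denotes inhibition.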
# TDP1 inh = TDP1 (human) enzyme inhibition. Q9NUW8. recombinant TDP1, AlphaScreen DNA substrate cleavage. AID 485290. Potency, µM (highest dose often 130 µM), hits mostly inhibitors. 0.28% of 350,000 active; also: nearly all actives have a fitted effect of over 40% in size
# Target sequence (Q9NUW8 whole entry, looked up): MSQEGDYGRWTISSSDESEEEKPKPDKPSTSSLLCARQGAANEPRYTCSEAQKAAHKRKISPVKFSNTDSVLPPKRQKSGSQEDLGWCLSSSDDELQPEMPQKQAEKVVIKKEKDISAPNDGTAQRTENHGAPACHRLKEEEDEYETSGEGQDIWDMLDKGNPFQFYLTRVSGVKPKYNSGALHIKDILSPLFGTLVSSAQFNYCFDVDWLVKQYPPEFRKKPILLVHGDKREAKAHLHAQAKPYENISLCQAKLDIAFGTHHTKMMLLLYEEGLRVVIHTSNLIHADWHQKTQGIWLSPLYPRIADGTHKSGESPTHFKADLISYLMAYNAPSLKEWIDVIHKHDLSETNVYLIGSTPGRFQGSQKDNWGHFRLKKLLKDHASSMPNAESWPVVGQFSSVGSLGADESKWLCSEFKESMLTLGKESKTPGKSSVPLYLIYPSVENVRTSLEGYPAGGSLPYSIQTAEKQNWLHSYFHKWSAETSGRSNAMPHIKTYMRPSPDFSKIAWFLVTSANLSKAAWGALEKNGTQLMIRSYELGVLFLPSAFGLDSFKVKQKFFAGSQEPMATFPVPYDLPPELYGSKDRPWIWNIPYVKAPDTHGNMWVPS
#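 Tdp1 1 nM final; 15 min RT w/ cpd; substrate 15 nM, 5 min; beads 10 ug/ml, 10 min; AlphaScreen read. Neg ctrl: no enzyme.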
# Numbers stand for hits; - = inactive; ? = inconclusive; . = not tested or not shown; [ ] = dose if it differs, or a comment. Only some compounds are listed: those with a hit (about 19% of all), similar ones and a draw of the others. Unless noted, calls follow the shape of the dose curve; as a rule, active = well fitted curve in the direction sought with a large enough effect; inconclusive = small, poorly fitted or top-dose-only effect, or another doubt; inactive = no such curve, though single readings can be large; an effect the other way counts as inactive or inconclusive.
SMILES,Giardia killer,TDP1 cell CPT,IL1B secr inh,DT40 TDP1 no CPT,ELG1 repair inh,TDP1 inh
Cc1ccc(NC(=O)c2ccc(=O)n(CC(=O)Nc3ccccc3)n2)cc1,-,-,-,-,?,-
CC(NC(=O)c1cc(F)ccc1F)c1nnc2n1CCN(Cc1cccs1)CC2 (stereo not given),.,-,.,-,.,.
CC(=O)N1c2ccc(S(=O)(=O)Nc3ccc(C)c(C)c3)cc2CC1C (stereo not given),.,.,.,.,.,-
CN(Cc1ccccc1)C(=S)NC(=O)c1cccs1,-,?,-,?,-,-
CCC(=O)c1ccc(OCC(O)Cn2c(C)nc3ccccc32)cc1 (stereo not given),-,18.4µM,-,18.4µM,?,-
CCOC(=O)N1CCN([N+]([O-])=NOc2cc(O/N=[N+](\[O-])N(CC)CC)c([N+](=O)[O-])cc2[N+](=O)[O-])CC1,-,.,.,.,.,-
CCC(NC(=O)C(C)NC)C(=O)N1CCCC1C(=O)NC1CCCc2ccccc21 (stereo not given),-,-,-,-,-,-
CCOc1ccc(-n2nc(CO)c(C(=O)NCc3cccs3)n2)cc1,.,?,.,16µM,.,-
Cn1ccc2c(-c3cccc4ccccc34)cc3c(c21)C1CCC3C1 (stereo not given),.,-,-,?,.,.
CCCN(CCC)c1ccc(/C=C/c2ccnc3ccccc23)cc1,.,7.08µM,.,5.01µM,.,.
Cc1ccc(Cl)cc1NC(=O)Nc1cccs1,-,-,-,21µM,?,-
Cc1cccc(NC(=O)CSc2nsc(SCC(=O)Nc3cccc(C)c3)c2C#N)c1,-,?,-,?,8.2µM,-
Cc1cc(C)nc(Nc2nc(-c3ccccc3)cs2)n1,-,-,-,?,?,-
C/C(=N\NC(N)=S)c1ccc(Cl)s1,-,5.17µM,-78.5,4.61µM,?,-
FC(F)(F)c1ccccc1Cc1c(-c2ccc(Cl)cc2)nc2ccc(Cl)cn12,.,?,-,?,.,.
O=C(NCCSCc1ccco1)Nc1ccc(Cl)cc1,?,?,-,11.6µM,.,-
CCN1C(=O)CC(N2CCN(c3ccc(C(=O)c4ccccc4)cc3)CC2)C1=O (stereo not given),-,?,-,23µM,.,-
Cc1ccc(CNC(=O)CS(=O)(=O)Cc2nc(-c3ccccc3F)oc2C)cc1,-,-,-,?,-,.
O=C(CCNS(=O)(=O)c1cccc2nonc12)Nc1ccc(F)cc1,.,-,.,-,.,-
O=C(NC(=S)N1CCN(c2ccc(Cl)cc2[N+](=O)[O-])CC1)c1cccs1,-,9.2µM,-,20.6µM,-,-
O=C(NCc1ccccc1)C1=C[C@H](c2coc3ccccc3c2=O)C[C@H](OCc2ccc(CO)cc2)O1,-,?,?,?,?,-
O=C(NCC1CC1)c1ccc2nc(-c3ccoc3)c(-c3ccoc3)nc2c1,-,?,.,11µM,.,-
COc1ccc(C(=O)NCc2ccc(C(=O)NCC(OC)OC)cc2)cc1OC,-,-,-,-,-,-
O=C(CSc1ccc2nc(-c3ccccc3)cn2n1)Nc1ccccc1,.,?,.,26µM,.,-
CC1(Oc2cccc(C#N)c2)CCN(Cc2ccccc2OC(F)F)C1 (stereo not given),.,?,-,?,.,.
SMILES,Giardia killer,TDP1 cell CPT,IL1B secr inh,DT40 TDP1 no CPT,ELG1 repair inh,TDP1 inh
CCCN(CCC)C(=O)CSc1c2c(nc3ccc(Cl)cc13)CCCC2,.,18.4µM,.,?,.,-
Cc1ccc(Cl)cc1NC(=O)c1cc(-c2ccc3c(c2)OCCO3)on1,.,15µM,.,?,.,-
Cc1cc(OCC(=O)NCCCn2ccnc2)c2c(C)c(C)c(=O)oc2c1,-,-,-,-,?,-
CN(c1ccccc1)c1nc2ccsc2c(=O)s1,-,-,-,-,?,-
O=C(CCc1nc(-c2ccccc2F)no1)NCc1ccco1,-,-,-,-,-,-
Cc1cc(C)c(NC(=O)Cn2nc3c(cc2=O)CCCC3)c(C)c1,.,-,.,-,.,-
CCCCNC(=S)Nc1ccc(-c2nc3ccc(C)cc3s2)cc1,-,?,-,18µM,?,-
COc1ccccc1NS(=O)(=O)c1cccc(C(=O)N/N=C/c2ccc([N+](=O)[O-])o2)c1,?,3.66µM,-91.7,2.91µM,?,-[0.505 µM]
CC(=O)Nc1nonc1-c1nnc(SCC(=O)Nc2c(C)cccc2C)n1-c1ccccc1,.,?,.,-,.,-
O=[N+]([O-])c1ccc(O)c(/C=N/Nc2ccc(Cl)nn2)c1,-,1.2µM,-,1.2µM,?,-
Cc1ccc(CN(C(=O)Nc2cccc(Cl)c2)c2ccccn2)cc1,.,?,.,16µM,.,.
Cc1ccc(S(=O)(=O)N2CCN(C(=O)c3cc(S(=O)(=O)N4CCOCC4)ccc3Cl)CC2)c(C)c1,-,18µM,-,16µM,.,.
CC1CCCCN1CCNC(=O)c1ccc2c(=O)n(CCc3ccccc3)c(=O)[nH]c2c1 (stereo not given),-,?,-,?,-,-
Cc1nnc(SCC(=O)N2N=C(c3ccc(Cl)cc3)CC2c2ccco2)[nH]c1=O (stereo not given),-,14.6µM,?,?,?,-
COc1ccc(NC(=O)c2cncc(Br)c2)c(S(=O)(=O)N2CCOCC2)c1,-,?,-,?,11.2µM,-
COc1ccc(NC(=O)COc2ccccc2Cl)cc1S(=O)(=O)N1CCCCC1,-,?,-,-,?,-
Cc1ccc(C)c(NC(=O)CN(C)C(=O)/C=C/c2ccco2)c1,-,-,-,-,-,-
COc1ccccc1CCC(=O)O,.,-,.,-,.,.
COc1ccc(-c2cc(C(F)(F)F)nc(N3CCN(C)CC3)n2)cc1,-,?,-65,16µM,?,-
CN(C)CCNC(=O)c1onc(CSc2ccc(F)c(F)c2)c1C(=O)NCCN(C)C,-,-,?,16.4µM,?,-
O=C(CSc1nnc(-c2ccc(Cl)cc2)c(-c2ccc(Cl)cc2)n1)NC1CCCC1,.,?,.,?,.,-
CCN(Cc1ccccc1)C(=O)Cn1ncc2c(=O)oc3ccc(C)cc3c21,.,-,.,-,.,-
S=C(NCCC(c1ccccc1)c1ccccc1)Nc1ccc(Cl)cc1,-,?,-92,?,-,-
COc1ccc(N2C(=O)c3ccc(C(=O)OC(C)C)cc3C2=O)cc1,-,6.5µM,-,5.8µM,-,-
